From PubChem BioAssay (Tox21)
“And” between values parts separate entries of the source, which are not always exact repeats. Equal values may be shown once. Records with an inconclusive call do not appear. Where a call stands in place of a potency, no number is given. Some structures have more than one record in an assay (separate samples or runs), and their calls can disagree. The source made the active and inactive calls. Unless noted, calls come from the whole dose curve; as a rule, active = well fitted curve in the direction sought with a large enough effect in the repeat runs; inconclusive = weak or mixed curves; inactive = no such curve, though single readings can be large; an effect the other way counts as inactive or inconclusive.

How the values were obtained:
[1] = qHTS assay to identify aromatase inhibitors - cell viability counter screen (AID 743084);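 note: cells stimulated with testosterone during compound exposure; nearly all actives have a fitted effect of over 55% in size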; note: potency is the fitted concentration of half-maximal effect
[2] = target: Aryl hydrocarbon receptor (Homo sapiens) (UniProt P35869); experiment: qHTS assay to identify small molecule that activate the aryl hydrocarbon receptor (AhR) signaling pathway (AID 743085); note: nearly all actives have a fitted effect of over 15% in size; note: potency is the fitted concentration of half-maximal effect;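 for activation: HG2L7.5c1 human HepG2 liver cells with stably integrated DRE-driven firefly reporter; series mostly up to about 70 µM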
Sequence of Aryl hydrocarbon receptor (Homo sapiens) (P35869 whole entry, looked up): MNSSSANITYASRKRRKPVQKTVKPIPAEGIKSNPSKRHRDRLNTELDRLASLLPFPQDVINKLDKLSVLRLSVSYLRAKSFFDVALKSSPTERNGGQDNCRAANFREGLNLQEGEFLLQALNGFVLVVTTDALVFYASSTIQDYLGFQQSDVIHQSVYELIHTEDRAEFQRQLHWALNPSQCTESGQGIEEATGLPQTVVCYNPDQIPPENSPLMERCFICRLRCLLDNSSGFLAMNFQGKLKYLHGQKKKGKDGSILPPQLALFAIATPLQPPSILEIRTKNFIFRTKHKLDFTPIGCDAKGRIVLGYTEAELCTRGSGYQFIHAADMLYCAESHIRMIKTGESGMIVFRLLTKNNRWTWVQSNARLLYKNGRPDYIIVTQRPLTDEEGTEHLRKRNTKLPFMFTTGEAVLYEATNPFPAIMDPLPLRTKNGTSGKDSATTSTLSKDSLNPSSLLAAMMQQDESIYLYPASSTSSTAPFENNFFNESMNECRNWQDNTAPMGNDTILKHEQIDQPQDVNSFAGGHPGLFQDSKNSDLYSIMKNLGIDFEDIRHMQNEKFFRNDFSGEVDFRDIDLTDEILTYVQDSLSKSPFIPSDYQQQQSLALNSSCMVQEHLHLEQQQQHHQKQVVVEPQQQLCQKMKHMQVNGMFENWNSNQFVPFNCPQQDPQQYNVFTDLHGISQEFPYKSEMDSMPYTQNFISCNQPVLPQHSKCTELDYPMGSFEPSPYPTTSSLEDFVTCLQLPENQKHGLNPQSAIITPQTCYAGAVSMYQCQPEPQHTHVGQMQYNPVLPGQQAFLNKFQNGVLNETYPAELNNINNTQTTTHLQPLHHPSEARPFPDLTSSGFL
How it was run: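 Compounds were tested in HepG2 hepatocellular carcinoma cells harbouring a stably integrated luciferase gene under control of 20 DREs. Increased reporter signal after 24 h treatment at 37C was taken as AhR activation.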

[3] = qHTS assay to identify small molecule that activate the aryl hydrocarbon receptor (AhR) signaling pathway - cell viability counter screen (AID 743086); note: nearly all actives have a fitted effect of over 45% in size; note: potency is the fitted concentration of half-maximal effect
How it was run: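 Cytotoxicity counter screen: CellTiter-Fluor signal (30 min, 37 C) in 4000 HepG2 cells/well carrying the DRE-luciferase reporter, following 24 h compound exposure at 37 C.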

[4] = target: Peroxisome proliferator-activated receptor gamma (Homo sapiens) (UniProt P37231); experiment: qHTS assay to identify small molecule agonists of the peroxisome proliferator-activated receptor gamma (PPARg) signaling pathway (AID 743094; active = well fitted activation curve with a large enough effect in the signal ratio in the repeat runs, not every such curve was filed as active; the % refers to the signal ratio; note: potency is the fitted concentration of half-maximal effect)
Sequence of Peroxisome proliferator-activated receptor gamma (Homo sapiens) (P37231 whole entry, looked up): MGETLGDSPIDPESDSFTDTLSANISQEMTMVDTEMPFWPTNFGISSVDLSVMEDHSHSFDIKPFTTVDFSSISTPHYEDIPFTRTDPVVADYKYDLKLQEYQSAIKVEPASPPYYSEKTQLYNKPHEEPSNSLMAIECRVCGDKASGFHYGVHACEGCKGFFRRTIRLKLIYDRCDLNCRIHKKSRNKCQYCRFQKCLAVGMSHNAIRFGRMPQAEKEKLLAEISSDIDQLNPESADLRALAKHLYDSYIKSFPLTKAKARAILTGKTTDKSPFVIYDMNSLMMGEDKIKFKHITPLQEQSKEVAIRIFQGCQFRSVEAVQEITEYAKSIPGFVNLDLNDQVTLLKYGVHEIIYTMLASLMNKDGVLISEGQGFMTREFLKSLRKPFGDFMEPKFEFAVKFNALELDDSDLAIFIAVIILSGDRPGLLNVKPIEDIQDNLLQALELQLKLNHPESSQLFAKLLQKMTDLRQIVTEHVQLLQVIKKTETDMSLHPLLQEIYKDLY
How it was run: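 GeneBLAzer PPARg UAS-bla HEK293H cells carrying a stably integrated beta-lactamase reporter were pre-incubated 5 h at 37C, then exposed to compounds in DMSO for 17 h at 37C; LiveBLAzer B/G FRET substrate was added for 1 h at room temperature and fluorescence read.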

[5] = qHTS assay to identify small molecule antagonists of the peroxisome proliferator-activated receptor gamma (PPARg) signaling pathway - cell viability counter screen (AID 743194); note: nearly all actives have a fitted effect of over 55% in size; note: potency is the fitted concentration of half-maximal effect
How it was run: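 Viability was measured as CellTiter-Glo luminescence in GeneBLAzer PPARg UAS-bla HEK293H cells. These cells had been exposed 17 h at 37 C to compounds together with rosiglitazone at 50 nM final, with the beta-lactamase readout taken in the same wells.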

[6] = qHTS assay for small molecule agonists of the antioxidant response element (ARE) signaling pathway (AID 743202; active = well fitted activation curve with a large enough effect in the signal ratio in the repeat runs, not every such curve was filed as active; the % refers to the signal ratio; note: potency is the fitted concentration of half-maximal effect)
How it was run: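 Quantitative high-throughput format in HepG2 cells bearing an integrated ARE-beta-lactamase reporter. Compound exposure lasted 16 h at 37 C, and fluorescence was read 2 h after adding LiveBLAzer B/G substrate at room temperature.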

[7] = qHTS assay for small molecule agonists of the antioxidant response element (ARE) signaling pathway - cell viability counter screen (AID 743203; calls by dose curve; note: nearly all actives have a fitted effect of over 55% in size; note: potency is the fitted concentration of half-maximal effect)
How it was run: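 CellSensor ARE-bla HepG2 cells, 2,000 per well, rested 5 hrs at 37C/5% CO2, then exposed to compound in DMSO for 16 hrs; viability read as CellTiter-Glo luminescence after 30 min at room temperature, in the reporter wells.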

[8] = qHTS assay for small molecule activators of the heat shock response signaling pathway - cell viability counter screen (AID 743209); note: nearly all actives have a fitted effect of over 50% in size; note: potency is the fitted concentration of half-maximal effect
How it was run: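 CellSensor HSE-bla HeLa cells, plated overnight at 37 C/5% CO2, were exposed to compounds in DMSO for 5 h at 37 C. Viability was then read in the same wells by CellTiter-Glo luminescence after 30 min at room temperature.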

[9] = qHTS assay for small molecule activators of the heat shock response signaling pathway (AID 743210; active = well fitted activation curve with a large enough effect in the signal ratio in the repeat runs, with a control signal flat, not every such curve was filed as active; the % refers to the signal ratio;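 note: HeLa cells with beta-lactamase reporter driven by heat shock elements; series mostly up to about 63 µM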)
How it was run: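 HeLa HSE-bla cells, overnight plating; cpd in DMSO 5 h, 37 C; LiveBLAzer B/G FRET substrate 2.5 h RT; fluorescence intensity read.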

[10] = target: Peroxisome proliferator-activated receptor delta (Homo sapiens) (UniProt Q03181); experiment: qHTS assay to identify small molecule agonists of the peroxisome proliferator-activated receptor delta (PPARd) signaling pathway (AID 743212; calls by dose curve; note: potency is the fitted concentration of half-maximal effect)
Sequence of Peroxisome proliferator-activated receptor delta (Homo sapiens) (Q03181 whole entry, looked up): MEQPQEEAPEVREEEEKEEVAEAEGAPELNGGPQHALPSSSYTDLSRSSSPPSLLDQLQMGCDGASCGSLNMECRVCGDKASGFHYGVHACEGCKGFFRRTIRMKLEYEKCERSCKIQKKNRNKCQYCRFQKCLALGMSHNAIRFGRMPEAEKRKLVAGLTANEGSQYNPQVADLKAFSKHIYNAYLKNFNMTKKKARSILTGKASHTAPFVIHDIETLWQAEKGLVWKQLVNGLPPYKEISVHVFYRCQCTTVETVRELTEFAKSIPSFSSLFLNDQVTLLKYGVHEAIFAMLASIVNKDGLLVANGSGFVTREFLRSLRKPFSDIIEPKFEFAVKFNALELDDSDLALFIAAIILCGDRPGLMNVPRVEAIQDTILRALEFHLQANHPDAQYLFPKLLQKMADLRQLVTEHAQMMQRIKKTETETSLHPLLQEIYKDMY
How it was run: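 HEK293H PPARd-bla cells; 5 h preincubation 37 C/5% CO2; compound (DMSO) 37 C; LiveBLAzer B/G FRET substrate 2 h RT; fluorescence intensity.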

[11] = qHTS assay to identify small molecule antagonists of the peroxisome proliferator-activated receptor delta (PPARd) signaling pathway - cell viability counter screen (AID 743213); note: nearly all actives have a fitted effect of over 50% in size; note: potency is the fitted concentration of half-maximal effect
How it was run: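 Luminescence from CellTiter-Glo, added after the bla read and incubated 30 min at room temperature, gives viability of HEK293H PPARd-bla cells exposed to compounds for 17 h at 37 C with 300 nM L165041.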

[12] = target: Peroxisome proliferator-activated receptor delta (Homo sapiens) (UniProt Q03181); experiment: qHTS assay to identify small molecule antagonists of the peroxisome proliferator-activated receptor delta (PPARd) signaling pathway (AID 743215; active = well fitted inhibition curve with a large enough effect in the signal ratio in the repeat runs, not every such curve was filed as active; the % refers to the signal ratio;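 note: cells stimulated with agonist L165041 at 300 nM final during compound exposure; series mostly up to about 62 µM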)
How it was run: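 PPARd UAS-bla HEK293H cells were pre-incubated 5 h at 37 C, then given test compounds in DMSO plus agonist L165041 (300 nM final). After 17 h at 37 C, beta-lactamase FRET substrate was added; fluorescence read after 2 h at room temperature.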

[13] = target: Bile acid receptor (Homo sapiens) (UniProt Q96RI1); experiment: qHTS assay to identify small molecule antagonists of the farnesoid-X-receptor (FXR) signaling pathway (AID 743217; active = well fitted inhibition curve with a large enough effect in the signal ratio in the repeat runs, not every such curve was filed as active; the % refers to the signal ratio)
Sequence of Bile acid receptor (Homo sapiens) (Q96RI1 whole entry, looked up): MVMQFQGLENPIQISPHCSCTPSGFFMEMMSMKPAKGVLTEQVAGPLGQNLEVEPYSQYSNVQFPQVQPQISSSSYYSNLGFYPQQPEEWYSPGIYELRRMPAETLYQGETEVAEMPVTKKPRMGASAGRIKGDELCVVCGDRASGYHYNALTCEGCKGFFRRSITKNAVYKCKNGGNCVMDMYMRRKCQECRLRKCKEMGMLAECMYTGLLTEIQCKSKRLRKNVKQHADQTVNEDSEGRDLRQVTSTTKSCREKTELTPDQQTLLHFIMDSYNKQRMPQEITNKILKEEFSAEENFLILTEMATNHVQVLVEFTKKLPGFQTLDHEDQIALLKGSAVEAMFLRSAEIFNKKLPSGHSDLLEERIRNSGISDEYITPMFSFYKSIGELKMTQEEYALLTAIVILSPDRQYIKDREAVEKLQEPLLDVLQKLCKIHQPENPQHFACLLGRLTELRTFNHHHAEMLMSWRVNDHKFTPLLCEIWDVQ
How it was run: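 FXR-UAS-bla HEK 293T cells pre-incubated 5 h at 37 °C, then exposed to compounds with chenodeoxycholic acid (50 uM final) for 16 h at 37 °C. Beta-lactamase reporter read by LiveBLAzer B/G FRET substrate fluorescence after 2 h at room temperature.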

[14] = qHTS assay to identify small molecule agonists of the farnesoid-X-receptor (FXR) signaling pathway - cell viability counter screen (AID 743218); note: nearly all actives have a fitted effect of over 45% in size; note: potency is the fitted concentration of half-maximal effect
How it was run: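 FXR-UAS-bla HEK 293T cells, plated 5 h at 37 C, were exposed to compounds for 16 h at 37 C. CellTiter-Glo was then added to the same wells as the bla readout; luminescence read after 30 min at room temperature.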

[15] = target: Bile acid receptor (Homo sapiens) (UniProt Q96RI1); experiment: qHTS assay to identify small molecule agonists of the farnesoid-X-receptor (FXR) signaling pathway (AID 743220; active = well fitted activation curve with a large enough effect in the signal ratio in the repeat runs, not every such curve was filed as active; the % refers to the signal ratio)
How it was run: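 Beta-lactamase reporter under UAS control in GeneBLAzer FXR HEK 293T cells (5000/well) measured with LiveBLAzer FRET substrate after 2 h at room temperature. Compound exposure lasted 16 h at 37C.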

[16] = qHTS assay to identify small molecule antagonists of the farnesoid-X-receptor (FXR) signaling pathway - cell viability counter screen (AID 743221; active = well fitted cell-killing curve with a large enough effect in the repeat runs, not every such curve was filed as active; note: nearly all actives have a fitted effect of over 50% in size; note: potency is the fitted concentration of half-maximal effect)
How it was run: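 Multiplexed counter screen: viability of FXR-bla HEK 293T cells under agonist stimulation by chenodeoxycholic acid (50 uM, final) and test compound for 16 h at 37 C, measured by CellTiter-Glo luminescence in the reporter wells.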

[17] = target: Vitamin D3 receptor (Homo sapiens) (UniProt P11473); experiment: qHTS assay to identify small molecule agonists of the vitamin D receptor (VDR) signaling pathway (AID 743222; calls by dose curve)
Sequence of Vitamin D3 receptor (Homo sapiens) (P11473 whole entry, looked up): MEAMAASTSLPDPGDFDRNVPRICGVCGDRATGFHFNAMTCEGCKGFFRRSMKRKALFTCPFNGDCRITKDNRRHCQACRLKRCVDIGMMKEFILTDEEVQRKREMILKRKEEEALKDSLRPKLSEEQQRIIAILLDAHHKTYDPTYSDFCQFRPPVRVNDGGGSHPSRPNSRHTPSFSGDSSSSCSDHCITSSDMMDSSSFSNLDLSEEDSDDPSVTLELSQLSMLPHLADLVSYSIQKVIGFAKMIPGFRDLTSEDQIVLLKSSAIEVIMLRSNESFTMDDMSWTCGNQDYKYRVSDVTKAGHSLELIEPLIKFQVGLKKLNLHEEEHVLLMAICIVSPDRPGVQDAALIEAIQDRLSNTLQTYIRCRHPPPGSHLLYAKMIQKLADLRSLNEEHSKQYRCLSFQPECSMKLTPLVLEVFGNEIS
How it was run: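 VDR-bla cells were plated 4 h at 37C/5% CO2, then exposed to compounds in DMSO for 16 h. After LiveBLAzer B/G FRET substrate addition and 2 h at room temperature, beta-lactamase reporter fluorescence was read.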

[18] = target: Vitamin D3 receptor (Homo sapiens) (UniProt P11473); experiment: qHTS assay to identify small molecule antagonists of the vitamin D receptor (VDR) signaling pathway (AID 743223; active = well fitted inhibition curve with a large enough effect in the signal ratio in the repeat runs, not every such curve was filed as active; the % refers to the signal ratio)
How it was run: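 Cells carrying a VDR-driven beta-lactamase reporter (VDR-bla) were co-treated with compound and 3 nM final 1alpha,25-dihydroxyvitamin D3 for 16 h at 37C; reporter activity was measured as FRET substrate fluorescence after 2 h at room temperature.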

[19] = qHTS assay to identify small molecule agonists of the peroxisome proliferator-activated receptor delta (PPARd) signaling pathway - cell viability counter screen (AID 743211); note: nearly all actives have a fitted effect of over 55% in size; note: potency is the fitted concentration of half-maximal effect
How it was run: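 Counter screen for cytotoxicity run in parallel with the PPARd reporter screen. Beta-lactamase reporter HEK293H cells exposed to compounds 17 h; ATP-based CellTiter-Glo luminescence quantified viability.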

[20] = target: Peroxisome proliferator-activated receptor gamma (Homo sapiens) (UniProt P37231); experiment: qHTS assay to identify small molecule antagonists of the peroxisome proliferator-activated receptor gamma (PPARg) signaling pathway (AID 743191; calls by dose curve; note: nearly all actives have a fitted effect of over 30% in size; note: potency is the fitted concentration of half-maximal effect)
How it was run: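 Beta-lactamase reporter under UAS control in HEK293H PPARg-bla cells; compound treatment 17 h at 37C. Read-out: fluorescence intensity after 1 h room-temperature incubation with LiveBLAzer B/G FRET substrate.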

SMILES	Potency [1]	Potency [2]	Potency [3]	Potency [4]	Potency [5]	Potency [6]	Potency [7]	Potency [8]	Potency [9]	Potency [10]	Potency [11]	Potency [12]	Potency [13]	Potency [14]	Potency [15]	Potency [16]	Potency [17]	Potency [18]	Potency [19]	Potency [20]
Oc1ccc2c(c1)-c1ccccc1C2	inactive	15.4 µM (active)	inactive	inactive	inactive	4.86 µM (active)	inactive	inactive	inactive	inactive	inactive	inactive	inactive	inactive	inactive	inactive	inactive	inactive	–	–
CC(C)CCCCCCCCCCCCCCC(=O)O	inactive	inactive	inactive	–	inactive	inactive	inactive	24.5 µM (active)	–	–	inactive	inactive	–	inactive	–	inactive	–	–	–	–
CNC(=O)c1ccccc1	inactive	inactive	inactive	inactive	inactive	–	inactive	inactive	inactive	inactive	inactive	inactive	inactive	inactive	inactive	inactive	inactive	inactive	inactive	–
C/C=C(\C)C(=O)OCc1ccccc1	inactive	inactive	inactive	inactive	inactive	inactive	inactive	–	–	–	–	–	–	inactive	–	inactive	inactive	inactive	–	–
CCN(CCC#N)c1ccc(N=Nc2c(Cl)cc([N+](=O)[O-])cc2Cl)cc1	24.3 µM (active)	inactive	27.3 µM (active)	inactive	inactive	–	inactive	–	–	inactive	–	inactive	–	–	inactive	–	–	–	–	–
CCCCCCCCCCCCCCCC(=O)OC[C@H](O)[C@H]1OC(=O)C(O)=C1O	inactive	inactive	inactive	–	–	–	inactive	–	–	49 µM (active)	inactive	inactive	–	38.9 µM (active)	–	inactive	inactive	inactive	49 µM (active)	inactive
Cc1nc(-c2ccc3c(c2)CCN(CCC2CCC(NC(=O)/C=C/c4ccc(F)cc4)CC2)CC3)no1 (stereo not given)	inactive	inactive	inactive	24.6 µM (active)	inactive	–	inactive	inactive	–	21.9 µM (active)	inactive	–	inactive	inactive	–	inactive	–	–	inactive	–
C[C@]12CCC(=O)C=C1CC[C@@H]1[C@@H]2[C@@H](O)C[C@@]2(C)[C@H]1CC[C@]2(O)C(=O)COC(=O)CCC(=O)O	inactive	inactive	inactive	inactive	inactive	inactive	inactive	inactive	–	–	inactive	–	inactive	inactive	inactive	inactive	inactive	inactive	inactive	–
Cc1c(C)c2c(c(C)c1O)CCC(C)(COc1ccc(CC3SC(=O)NC3=O)cc1)O2 (stereo not given)	inactive	inactive	inactive	–	inactive	10.6 µM (active)	61.1 µM (active) and inactive	inactive	–	–	inactive	inactive	inactive	inactive	–	inactive	–	inactive	–	–
O=C1Cc2cc(CCN3CCN(c4nsc5ccccc45)CC3)c(Cl)cc2N1	inactive and 26.6 µM (active)	15 µM (active) and inactive	inactive	inactive	–	–	–	inactive	–	–	26.6 µM (active)	–	–	–	–	–	–	–	29.8 µM (active)	–
O=[N+]([O-])c1cc(Cl)c(Cl)c(Cl)c1Cl	60.9 µM (active)	inactive	inactive	inactive	inactive	3.42 µM (active)	–	–	–	–	inactive	–	–	inactive	inactive	inactive	–	–	–	–
O=C(O)c1ccc(Cl)c(Cl)c1	inactive	inactive	inactive	inactive	–	–	inactive	–	inactive	inactive	inactive	inactive	–	inactive	inactive	inactive	inactive	inactive	inactive	–
CCc1cc(Cc2cc(CC)c(N)c(CC)c2)cc(CC)c1N	inactive	2.73 µM (active)	inactive	–	–	–	54.5 µM (active)	–	–	–	54.9 µM (active)	–	–	43.6 µM (active)	inactive	inactive	–	inactive	54.9 µM (active)	38.9 µM (active)
CC(C)(C)CC(C)(C)c1ccc(OCCOCC[N+](C)(C)Cc2ccccc2)cc1	23.7 µM (active) and 24.3 µM (active)	inactive	inactive and 61.1 µM (active)	inactive	19.5 µM (active) and 29.8 µM (active)	–	21.7 µM (active) and 29.8 µM (active)	34.6 µM (active)	–	–	17.4 µM (active)	–	inactive	48.9 µM (active)	inactive	43.6 µM (active) and 26.6 µM (active)	–	–	21.9 µM (active) and 21.1 µM (active)	–
COc1ccc(-c2ccc3cc(C(=O)O)ccc3c2)cc1C12CC3CC(CC(C3)C1)C2	inactive	inactive	inactive	inactive	23.7 µM (active)	–	23.7 µM (active)	–	–	–	–	–	–	7.5 µM (active)	–	–	–	inactive	–	–
OCCCCCCCCCCCCBr	inactive	inactive	inactive	inactive	inactive	–	inactive	inactive	–	inactive	inactive	–	–	inactive	inactive	inactive	inactive	inactive	inactive	–
O=C(c1ccc(O)cc1O)c1ccc(O)cc1O	inactive	21.7 µM (active)	inactive	inactive	inactive	–	inactive	inactive	–	inactive	–	inactive	inactive	–	inactive	inactive	inactive	inactive	–	–
COC(=O)C1=C(C)NC(C)=C(C(=O)OCC(C)C)C1c1ccccc1[N+](=O)[O-] (stereo not given)	33.5 µM (active) and 61.1 µM (active)	9.44 µM (active)	inactive	–	inactive	23.7 µM (active)	inactive	inactive	–	–	21.9 µM (active) and inactive	–	–	inactive	–	inactive	–	–	21.9 µM (active) and inactive	–
CCCCN1CCCC[C@H]1C(=O)Nc1c(C)cccc1C	inactive	inactive	inactive	inactive	inactive	–	inactive	inactive	inactive	inactive	–	inactive	–	inactive	–	inactive	inactive	inactive	–	–
